# JMJD2A Tudor = inhibitors of human JMJD2A Tudor domain; O75164; AlphaScreen JMJD2A-Tudor / H3K4me3 peptide binding; Potency, µM (doses to about 114 µM), inactives show at the top dose activity change, negative = inhibition, hits mostly inhibitors; 390,000 compounds, 4.4% hits; note: % is set by controls: 0 for no effect and ±100 for the full control effect; nearly all actives have a fitted effect of over 50% in size
# HP1b binding inh = HP1-beta chromodomain-methylated histone interaction inhibition; P83916; AlphaScreen HP1-beta / biotin-H3K9me3 peptide binding; Potency, µM (titrated, usually from 114 µM), inactives show at the highest dose activity change, negative = inhibition, hits mostly inhibitors; 390,000 compounds, 0.56% hits; note: nearly all actives have a fitted effect of over 70% in size
# Target sequence (P83916 whole entry, looked up): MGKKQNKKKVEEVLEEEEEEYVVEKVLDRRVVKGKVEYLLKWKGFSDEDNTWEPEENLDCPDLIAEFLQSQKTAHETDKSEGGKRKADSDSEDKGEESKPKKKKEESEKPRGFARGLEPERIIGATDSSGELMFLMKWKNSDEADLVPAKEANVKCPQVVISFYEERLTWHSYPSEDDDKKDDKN
#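 AlphaScreen: HP1-beta (50 nM) preformed 30 min with biotin-H3(1-18)K9me3 peptide (50 nM) in PBS pH 7.4, 0.01% Tween-20. Compound added for 30 min at RT, then streptavidin donor/nickel chelate acceptor beads (10 ug/mL) for 30 min.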
# G9a block = G9a (human) methyltransferase inhibition. G9a H3K9 monomethylation, AlphaScreen, 2 h. Potency, µM (titrated, usually from 102 µM), for the others: at the top dose activity, negative = inhibition, hits mostly inhibitors. 350,000 compounds, 8.8% hits; note: % is set by controls: 0 for no effect and ±100 for the full control effect; nearly all actives have a fitted effect of over 75% in size
# Target sequence (Q96KQ7 913-1193 limits assumed): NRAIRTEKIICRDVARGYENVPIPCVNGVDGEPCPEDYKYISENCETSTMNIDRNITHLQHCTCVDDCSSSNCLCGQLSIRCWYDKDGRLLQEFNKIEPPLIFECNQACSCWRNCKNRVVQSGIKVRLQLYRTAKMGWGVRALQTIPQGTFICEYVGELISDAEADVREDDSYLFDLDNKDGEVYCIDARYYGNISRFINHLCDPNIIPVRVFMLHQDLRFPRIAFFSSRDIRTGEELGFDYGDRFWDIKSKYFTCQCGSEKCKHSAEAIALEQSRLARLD
#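 Step 1: enzyme (final 20 nM) with compound, 15 min RT. Step 2: substrate peptide 500 nM and SAM 20 uM, 2 h RT. Step 3: anti-H3K9me1 antibody and AlphaScreen beads, 10 min, then plate read.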
# Sfp inh = Sfp phosphopantetheinyl transferase inhibition | Q9F4F7 | Biochemical Sfp PPTase activity, qHTS | Potency, µM, inactives show largest response in the series, negative = inhibition, actives largely listed as inhibitors | 310,000 compounds, 3.5% hits | AID 1490;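 note: the enzyme is Sfp with the accession as filed and its product quenches rhodamine fluorescence; 0% = enzyme reaction without inhibitor and -100% = no enzyme wells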
#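 Buffer: 50 mM Hepes-Na pH 7.6, 10 mM MgCl2, 0.01% Nonidet P-40, 0.01% BSA. Enzyme 15 nM, pre-exposed to compound 15 min; substrates then added and fluorescence change tracked over 30 min.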
# BAZ2B inh = inhibitors of human BAZ2B bromodomain; AlphaScreen BAZ2B-H3K14Ac peptide displacement; Potency, µM (top dose mostly 114 µM), for inactives: at the top dose activity change, negative = inhibition, hits mostly inhibitors; 360,000 compounds, 4.4% hits; note: % is set by controls: 0 for no effect and ±100 for the full control effect; nearly all actives have a fitted effect of over 60% in size
#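 AlphaScreen displacement of biotin-H3(5-23)K14Ac peptide (50 nM final) from BAZ2B (50 nM final) in PBS pH 7.4, 0.01% Tween-20; complex preformed 30 min RT, then compounds (top 110 uM) 30 min RT, beads 20 min dark.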
# Numbers without * were called inactive; u = inconclusive; x = no result shown; [ ] = remark or other dose. Rows were chosen to be rich in hits. Some 12% of all compounds tested hit in one or more screens of this group. Calls come from the whole dose curve; as a rule, active = well fitted curve in the direction sought with a large enough effect; inconclusive = small, poorly fitted or top-dose-only effect, or another doubt; inactive = no such curve, though single readings can be large; an effect the other way counts as inactive or inconclusive. Potency is the fitted concentration of half-maximal effect.
SMILES,JMJD2A Tudor,HP1b binding inh,G9a block,Sfp inh,BAZ2B inh
COc1cc(C)c(/C=C/C(C)=C/C=C/C(C)=C/C(=O)O)c(C)c1C,56.2µM*,9.7%,u,-13.1%,x
COc1ccc(-c2nnc(SC)nc2-c2ccc(OC)c([N+](=O)[O-])c2)cc1[N+](=O)[O-],2.51µM*,u,x,x,x
Oc1cccc(/C=N/N2CCN(c3ccccn3)CC2)c1,-16.9%,17.4%,x,4.8%,-26.7%
COc1ccc(C(C[N+](=O)[O-])c2c(-c3ccccc3)cc3ccccn23)c(OC)c1 (centres undefined),u,0.0%,10µM*,44.7µM*,79.4µM*
COc1ccc(Cl)cc1NC(=S)NCCc1ccc(S(N)(=O)=O)cc1,-17.6%,33.7%,u,10.3%,-2.8%
CCOC(=O)c1sc2nc(-c3ccco3)c3c(c2c1N)CC(C)(C)OC3,-23.6%,20.0%,u,8.91µM*,-10.9%
COc1ccc(/C(O)=C2\C(=O)C(=O)N(c3cc(C)on3)C2c2cccc(OC)c2OC)cc1C (centres undefined),-3.8%,40.4%,50.1µM*,16.7%,u
COCCNC(=S)N1CCN(c2nc3ccccc3s2)CC1,-7.9%,6.8%,6.2%,-5.1%,-27.8%
Cn1cccc1-c1nc2ccc(NC(=O)c3ccco3)cc2[nH]1,u,u,u,10.1%,50.1µM*
COC(=O)C1=C(C)N(CC(C)C)C(=O)/C1=C\c1cccs1,44.7µM*,15.8µM*,39.8µM*,2.9%,50.1µM*
S=c1[nH]nc(COc2ccccc2)n1/N=C/C=C/c1ccccc1,u,-15.6%,1.58µM*,-12.8%,u
COC(=O)CN=Cc1c(C)[nH]n(-c2ccccc2)c1=O,-2.5%,39.8%,u,-7.1%,-16.9%
CCOC(=O)c1nn(C)c(C)c1Cl,3.5%,7.8%,1.6%[59 µM],4.5%,4.6%
Cc1ccc(S(=O)(=O)c2nc(C)oc2NCc2ccccc2)cc1,x,x,8.91µM*,u,2.7%
CCOC(=O)c1c(S(=O)(=O)NCC(=O)Nc2cccc(C)c2C)c(C)n(C)c1C,-11.7%,21.4%,-48.3%,3.8%,-2.1%
COC(=O)CNC(=O)CN1C(=O)NC2(CCCc3ccccc32)C1=O (centres undefined),0.3%,52.8%,15.2%[2.33 µM],7.9%,10.3%
O=C(Cc1ccccn1)Nc1ccccc1,-27.0%,52.0%,39.8µM*,13.8%,u
CSc1ccccc1NC(=O)COc1ccc(Cl)cc1,97.2%,145.0%,68.8%[59 µM],-9.9%,104.5%
Cc1ccc2c(c1)c1cccc3c1n2CCN3CCC(N)=O,50.1µM*,u,u,-3.0%,39.8µM*
O=C1CCCN1CCC1CCN(C2CC(=O)N(c3ccc(F)cc3)C2=O)CC1 (centres undefined),-14.7%,43.8%,14.1µM*,-14.4%,2.3%
CCOC(=O)c1ccccc1NC(=O)c1sc2ccccc2c1Cl,56.2%,107.9%,13.9%[59 µM],x,31.0%
COC(=O)c1sc2nc(-c3ccco3)ccc2c1N,-6.2%,43.2%,u,8.91µM*,-3.9%
Cc1noc(C)c1C(=O)N1CCC2(CCN(Cc3ccc(C#N)cc3)CC2)CC1,x,x,30.9%[12.7 µM],-0.9%,x
CC(Oc1ccc(Br)cc1)C(=O)Nc1ccc(S(=O)(=O)N(C)C2CCN(C)CC2)cc1 (centres undefined),-19.2%,5.0%,35.5µM*,x,6.1%
O=C(c1cccc(Cl)c1)N1CCN(c2ncccn2)CC1,12.1%,53.5%,-7.8%,12.5%,3.3%
SMILES,JMJD2A Tudor,HP1b binding inh,G9a block,Sfp inh,BAZ2B inh
O=C(COc1ccccc1)Nc1nnc(-c2ccccc2Cl)o1,22.4µM*,27.5%,x,x,x
O=C(NCCc1c[nH]c2ccccc12)c1ccccc1,-20.0%,19.9%,-4.0%,15.8%,-18.7%
CCN1C(=O)/C(=C\c2cccs2)C(C(=O)OC)=C1C,56.2µM*,u,44.7µM*,-1.2%,50.1µM*
CN(C)C(=O)CCSc1nnc(-c2ccco2)o1,-9.0%,34.5%,-5.5%,20.2%,4.0%
C=CCN(Cc1ccc(Cl)s1)C(=O)c1ccc(F)c(S(=O)(=O)N2CCOCC2)c1,-7.6%,21.0%,x,x,x
Cc1ccc(S(=O)(=O)Nc2ccncc2)c(C)c1,89.1µM*,3.4%,-91.7%,6.2%,-2.9%
Cc1cc(C)c(OCCCCN2CCC(C)CC2)c(Br)c1,5.01µM*,u,-47.1%,-2.7%,u
Cn1cc(S(=O)(=O)c2ccccc2)c(=O)c2cc(F)c(N3CCN(c4ccc(F)cc4)CC3)cc21,-10.2%,-1.7%,1.4%[59 µM],x,0.8%
Cc1ccnc(SCc2ccc([N+](=O)[O-])cc2)n1,-22.6%,19.9%,5.9%,16.1%,-0.8%
COc1cc2c(cc1CC=C(C)C)C(=O)C[C@@H](c1ccc(O)cc1)O2,x,x,x,-5.2%,x
NC(=S)n1[nH]c(-c2ccc([N+](=O)[O-])cc2)c(N=Nc2ccccc2[N+](=O)[O-])c1=O,u,-5.8%,0.9%,7.3%,39.8µM*
O=C(NC(=S)NNS(=O)(=O)c1ccc(Cl)cc1)c1cccnc1,-14.3%,21.6%,50.1µM*,17.2%,1.8%
COc1cc(OC)c(/C=N/NC(=O)c2ccncc2)c(OC)c1,3.98µM*,16.2%,2.8%,-11.4%,9.4%
CCN(CC)c1ccc(S(=O)(=O)N2CCOCC2)cc1NC(=O)CN1CCN(Cc2ccccc2)CC1,17.8µM*,u,u,79.4µM*,22.4µM*
CC(C)c1ccc(N(CC(=O)O)S(=O)(=O)c2cccnc2)cc1,89.1µM*,4.7%,-5.3%,6.7%,8.6%
COC(=O)c1c(NC(=O)CN2CCC3(O)CCCCC3C2c2ccc(OC)cc2OC)sc(C)c1C (centres undefined),u,u,28.2µM*,20µM*,-19.6%
O=C(CSc1ccc(-c2ccc(Br)cc2)nn1)NC1CCCC1,-2.9%,28.2%,x,-1.6%,-2.1%
CCOC(=O)c1cnc(SCC(=O)c2ccc(C)cc2)nc1N,-4.8%,14.7%,u,6.3%,-0.4%
CC(NC(=O)c1cccc(S(=O)(=O)N2CCCCCC2)c1)c1ccccc1 (centres undefined),-12.4%,11.8%,17.7%[59 µM],x,-2.1%

# Compound activity deposited in PubChem BioAssay by National Center for Advancing Translational Sciences (NCATS).
